Hits are enriched below; roughly 0.52% of the tested compounds scored in any of these assays.
Sa growth inh: S. aureus growth inhibition; relative growth, % (test concentration not listed); hit rate 0.53% among 170,000; S. aureus RN4220 growth, OD600, 20 h, 42 °C; hits give low values; AID 720641;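 active = relative growth at most 50% at the other temperature and 20+ points below 30 °C, or under 10% at both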
S aureus helic: S. aureus DNA helicase inhibition. purified S. aureus helicase, fluorescence unwinding assay. inhibition, % (test concentration not listed). hit rate 0.05% among 120,000; in the data active = inhibition above about 25%, passing the limit was not always enough;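 also: 0% = mean of negative control wells and 100% = mean of positive control wells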
* marks the source's active call; other numbers are inactive results; nt = not tested or not shown; ! = not active in a repeat.

SMILES	Sa growth inh	S aureus helic
COc1ccccc1C(C)NC(C)C(=O)c1c(N)n(C)c(=O)n(C)c1=O (stereo unspecified)	120	1
OC1(c2cccc(F)c2)CC2CCC(C1)N2 (stereo unspecified)	110	-25
N#CC(C#N)=C(NCc1ccc(Cl)nc1)Nc1ccccc1	97	5
C[CH2][Hg][S]c1ccccc1C(=O)O	-0.5*	nt
CN(C)CCC(=O)c1ccccc1	66	1
FC(F)(F)c1cccc(N2CCN(c3ncnc4nc[nH]c34)CC2)c1	86	-17
CC(=O)OC1CCC2(C)C3C(=O)CC4(C)C(=O)CCC4C3CCC2(C)C1 (stereo unspecified)	114	nt
CN(C)[C@@H]1C(=O)C(C(N)=O)=C(O)[C@@]2(O)C(=O)C3=C(O)c4c(O)cccc4[C@@](C)(O)[C@H]3[C@H](O)[C@@H]12	-0.6*	nt
CC1(C)CC2(CCCN(CC#N)C2)CCO1 (stereo unspecified)	110	-10
O=C(O)c1ccccc1C(=O)Nc1cccc2ccccc12	nt	8
CN1CCN(P2(=O)CC=CC2)CC1	105	6
CCc1c(O)n(C2CCCCC2)c(=S)[nH]c1=O	107	nt
CN(C)[C@@H]1C(=O)C(C(N)=O)=C(O)[C@@]2(O)C(=O)C3=C(O)c4c(O)ccc(Cl)c4[C@@](C)(O)[C@H]3C[C@@H]12	-0.1*	nt
CN1CC=C(c2c[nH]c3ccccc23)CC1	80	-5
Clc1ccc(COC(Cn2ccnc2)c2ccc(Cl)cc2Cl)c(Cl)c1 (stereo unspecified)	0.0*!	nt
Cc1cccc(NC2=NCC(C)S2)c1C (stereo unspecified)	89	11
C1=C(c2c[nH]c3ccccc23)CCN(Cc2ccccc2)C1	-0.9*	7
CCN(CC(=O)c1ccccc1Cl)C1CCCCC1	65	-5
CCOC(=O)c1c(-c2ccccc2)n(Cc2ccccc2)c2ccc(O)c(CN(C)C)c12	-0.9*	5
Cn1cc(C(=O)OCC(N)=O)c2ccccc21	93	-1
Clc1ccc(CON=C(Cn2ccnc2)c2ccc(Cl)cc2Cl)c(Cl)c1	0.0*	nt
O=C(CNC(=S)N1CC2CC(C1)c1cccc(=O)n1C2)NCc1ccccc1 (stereo unspecified)	101	-2
CC(=O)N1CCCCC1c1cccnc1.O=[N+]([O-])O.[Ag] (stereo unspecified)	5.0*	6
O=S(=O)(c1ccc(Cl)cc1)N1CCCCC1c1cccnc1 (stereo unspecified)	81	3
CC(=O)N[C@@H](C)C(=O)NCc1cccc(C(F)(F)F)c1	97	-22
SMILES	Sa growth inh	S aureus helic
CCSc1nnc(CCNC2CCCCC2)n1C	99	-8
CCCC(=O)c1ccc(N2CCN(CC)CC2)c(F)c1	95	3
CCCCCCCCCCCCCCCC[n+]1ccccc1	-0.8*	nt
Cc1cc(OCc2cccc(C(F)(F)F)c2)c2c3c(c(=O)oc2c1)CCC3	94	1
Oc1cc(Cl)ccc1Oc1ccc(Cl)cc1Cl	-0.7*	nt
O=C1NC(=O)C(=Cc2ccc(SCc3ccc(Cl)cc3)o2)C(=O)N1	110	23
N#CCc1ccc(N)cc1	98	15
O=C1C=Cc2ccc3c4c(ccc1c24)C=CC3=O	72	48*
CCOC(=O)c1c(C)n(Cc2ccccc2)c2ccc(O)cc12	100	4
Cc1ccccc1N1C(=O)NC(=O)C(CCc2ccncc2)(Cc2ccc3c(c2)OCO3)C1=O (stereo unspecified)	95	-1
N#CC(C#N)=NNc1ccc(-n2ccc(C(F)(F)F)n2)cc1	-0.4*	-10
CC(C)P(c1ccc(C#N)cc1)C(C)C	78	-10
COc1ccc(C(CN(C)C)C2(O)CCCCC2)cc1 (stereo unspecified)	0.0*!	nt
COc1ccc(C(C(=O)NC2CCCCC2)N(CCN2CCOCC2)C(=O)Cc2c[nH]c3ccccc23)cc1OC (stereo unspecified)	98	2
CN(Cc1ccccc1)CC(O)c1ccc2cc[nH]c2c1 (stereo unspecified)	104	7
COc1nc(NCCC2=CCCCC2)nc(N2CC3CC(C2)c2cccc(=O)n2C3)n1 (stereo unspecified)	116	-4
CC(=O)[O][Hg][c]1ccccc1	-0.7*	nt
